Where “and” joins values, the source holds several entries; their conditions need not be identical. Identical values can stand only once. Results filed as inconclusive are left out. A call without a number means that no potency is given here. More than one record can exist for a structure, and the calls need not agree. Calls of active or inactive are those of the source. Unless noted, calls follow the shape of the dose curve; as a rule, active = well fitted curve in the direction sought with a large enough effect in the repeat runs; inconclusive = weak or mixed curves; inactive = no such curve, though single readings can be large; an effect the other way counts as inactive or inconclusive.
Columns and labels:
[1] = qHTS RealTime-Glo MT Cell Viability Assay in HEK293 cells - 0 hour (AID 1224880); also: nearly all actives have a fitted effect of over 45% in size; also: potency is read from the fitted curve at half-maximal effect
Procedure, shortened: (§1)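 Measured as luminescence from the same continuously cultured HEK293 wells at successive time points (0, 8, 16, 24, 32, 40 h) after compound addition. Reagent present from seeding; dosing at 5 h; incubation 37 C.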

[2] = A CellTox Green Cytotoxicity Assay to monitor cytotoxicity in HEK293 cells - 32 hour (AID 1224881); also: nearly all actives have a fitted effect of over 40% in size
Procedure, shortened: (§2)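 Homogeneous no-lysis format: HEK293 cell suspension mixed with CellTox Green reagent, seeded, incubated 5 h at 37 C/5% CO2, then dosed by pintool with compound in DMSO.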

[3] = A CellTox Green Cytotoxicity Assay to monitor cytotoxicity in HepG2 cells - 0 hour (AID 1224882); also: nearly all actives have a fitted effect of over 35% in size; also: potency is read from the fitted curve at half-maximal effect
Procedure, shortened: (§3)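 Fluorescent DNA-binding dye, 600 HepG2 cells/well, 5 h preincubation then compound in DMSO; same plates read at 0–40 h, 37 C.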

[4] = A CellTox Green Cytotoxicity Assay to monitor cytotoxicity in HepG2 cells - 32 hour (AID 1224883); also: nearly all actives have a fitted effect of over 50% in size; also: potency is read from the fitted curve at half-maximal effect
Procedure, shortened: as §3

[5] = A CellTox Green Cytotoxicity Assay to monitor cytotoxicity in HEK293 cells - 8 hour (AID 1224884); also: nearly all actives have a fitted effect of over 35% in size
Procedure, shortened: as §2

[6] = qHTS RealTime-Glo MT Cell Viability Assay in HepG2 cells - 16 hour (AID 1224885); also: nearly all actives have a fitted effect of over 50% in size
Procedure, shortened: (§4)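 Cell number in HepG2 cultures estimated from NanoLuc luminescence generated by metabolic reduction of a prosubstrate by living cells. The homogeneous, nonlytic format allowed repeated reads at 0, 8, 16, 24, 32 and 40 h of compound exposure.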

[7] = qHTS RealTime-Glo MT Cell Viability Assay in HEK293 cells - 24 hour (AID 1224886); also: nearly all actives have a fitted effect of over 50% in size; also: potency is read from the fitted curve at half-maximal effect
Procedure, shortened: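 Homogeneous bioluminescent viability format in HEK293 cells (600 cells/well). Following 5 h at 37 C/5% CO2, 23 nL compound was pintooled; the signal was measured repeatedly during 40 h incubation.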

[8] = qHTS RealTime-Glo MT Cell Viability Assay in HEK293 cells - 8 hour (AID 1224887); also: nearly all actives have a fitted effect of over 50% in size; also: potency is read from the fitted curve at half-maximal effect
Procedure, shortened: as §1

[9] = A CellTox Green Cytotoxicity Assay to monitor cytotoxicity in HEK293 cells - 16 hour (AID 1224888); also: nearly all actives have a fitted effect of over 35% in size
Procedure, shortened: as §2

[10] = qHTS RealTime-Glo MT Cell Viability Assay in HepG2 cells - 0 hour (AID 1224889); also: nearly all actives have a fitted effect of over 50% in size; also: potency is read from the fitted curve at half-maximal effect
Procedure, shortened: as §4

[11] = A CellTox Green Cytotoxicity Assay to monitor cytotoxicity in HepG2 cells - 8 hour (AID 1224890); also: nearly all actives have a fitted effect of over 45% in size; also: potency is read from the fitted curve at half-maximal effect
Procedure, shortened: as §3

[12] = qHTS assay to identify small molecule antagonists of the androgen receptor (AR) signaling pathway using the MDA cell line in the presence of 0.5 nM R1881 - cell viability counter screen (AID 1259242); also: nearly all actives have a fitted effect of over 45% in size
Procedure, shortened: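 Human breast carcinoma MDA-kb2 cells, cultured without CO2, receive compounds alongside 0.5 nM (final) R1881 agonist. After 16 hr at 37C, viability is taken as live-cell protease signal.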

[13] = molecular target: Estrogen receptor (Homo sapiens) (UniProt P03372); assay: qHTS assay to identify small molecule antagonists of the estrogen receptor alpha (ER-alpha) signaling pathway using the BG1 cell line in the presence of 0.1 nM 17-beta-estradiol (AID 1259244); also: nearly all actives have a fitted effect of over 50% in size; also: potency is read from the fitted curve at half-maximal effect
Procedure, shortened: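 Seeding of stripped-serum-adapted VM7Luc4E2 cells, 24 h attachment, compound transfer, then 0.1 nM final 17beta-estradiol; after 22 h incubation, ONE-Glo reagent and luminescence reading.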

[14] = qHTS assay to identify small molecule HDAC inhibitors (AID 1259364); also: potency is read from the fitted curve at half-maximal effect;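 also: wild-type HCT-116 cells with endogenous class I/II HDAC activity; nearly all actives have a fitted effect of over 45% in size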
Procedure, shortened: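 After a 2 hr compound incubation (37C, 5% CO2), HCT-116 cells seeded at 1,500/well the day before received HDAC-Glo reagent; signal read as luminescence after 30 min at room temperature.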

[15] = qHTS assay to identify small molecule HDAC inhibitors - cell viability counter screen (AID 1259365)
Procedure, shortened: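 Luminescence from CellTiter-Glo, developed 30min at room temperature, reports viability of wild-type HCT-116 cells treated 2hr with compounds at 37 C and 5% CO2 after overnight plating.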

[16] = qHTS assay to identify small molecule agonists of the sonic hedgehog signaling (Shh) pathway - cell viability counter screen (AID 1259366); also: nearly all actives have a fitted effect of over 50% in size; also: potency is read from the fitted curve at half-maximal effect
Procedure, shortened: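 Cytotoxicity counter screen run in the same wells as the Shh reporter assay. NIH/3T3 cells carrying a Gli1 response element–driven luciferase were treated with DMSO-dissolved compounds for 24hr, and live-cell protease activity was measured with CellTiter-Fluor.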

[17] = qHTS assay to identify small molecule antagonists of the sonic hedgehog signaling (Shh) pathway - cell viability counter screen (AID 1259367); also: nearly all actives have a fitted effect of over 55% in size; also: potency is read from the fitted curve at half-maximal effect
Procedure, shortened: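 Tox21 library chemicals were tested on a Gli1-Luc NIH/3T3 clone (2,000 cells/well) stimulated by conditioned medium; viability was quantified as fluorescence from CellTiter-Fluor reagent added at 23 hr.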

[18] = qHTS assay to identify small molecule antagonists of the estrogen receptor alpha (ER-alpha) signaling pathway using the BG1 cell line in the presence of 0.1 nM 17-beta-estradiol - cell viability counter screen (AID 1259241); also: nearly all actives have a fitted effect of over 40% in size
Procedure, shortened: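 VM7Luc4E2, 4,000 cells/well, phenol red-free medium + 10% charcoal-stripped FBS; 24 hr plating; cpd + 0.1 nM E2 final, 22 hr 37C/5% CO2; CellTiter-Fluor 30 min, fluorescence.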

[19] = qHTS assay to identify small molecule phospholipidosis (PLD) inducers (AID 1259344; active = well fitted curve in the direction sought with a large enough effect; an effect the other way counts as inactive or inconclusive)
Procedure, shortened: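 Image-based: LipidTOX Red pit count/intensity per well and per cell; HepG2, 24 h compound at 37 C, PFA fixation, Hoechst counterstain.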

[20] = molecular target: Androgen receptor (Homo sapiens) (UniProt P10275); assay: qHTS assay to identify small molecule antagonists of the androgen receptor (AR) signaling pathway using the MDA cell line in the presence of 0.5 nM R1881 (AID 1259243); also: nearly all actives have a fitted effect of over 50% in size
Procedure, shortened: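 Cells: MDA-kb2 (MMTV-luc). Stimulus: 0.5 nM R1881. Time: 16 hr, 37C, no CO2. Detection: ONE-Glo luminescence after 30 min at RT.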

Sequence of Androgen receptor (Homo sapiens) (P10275 whole entry, looked up): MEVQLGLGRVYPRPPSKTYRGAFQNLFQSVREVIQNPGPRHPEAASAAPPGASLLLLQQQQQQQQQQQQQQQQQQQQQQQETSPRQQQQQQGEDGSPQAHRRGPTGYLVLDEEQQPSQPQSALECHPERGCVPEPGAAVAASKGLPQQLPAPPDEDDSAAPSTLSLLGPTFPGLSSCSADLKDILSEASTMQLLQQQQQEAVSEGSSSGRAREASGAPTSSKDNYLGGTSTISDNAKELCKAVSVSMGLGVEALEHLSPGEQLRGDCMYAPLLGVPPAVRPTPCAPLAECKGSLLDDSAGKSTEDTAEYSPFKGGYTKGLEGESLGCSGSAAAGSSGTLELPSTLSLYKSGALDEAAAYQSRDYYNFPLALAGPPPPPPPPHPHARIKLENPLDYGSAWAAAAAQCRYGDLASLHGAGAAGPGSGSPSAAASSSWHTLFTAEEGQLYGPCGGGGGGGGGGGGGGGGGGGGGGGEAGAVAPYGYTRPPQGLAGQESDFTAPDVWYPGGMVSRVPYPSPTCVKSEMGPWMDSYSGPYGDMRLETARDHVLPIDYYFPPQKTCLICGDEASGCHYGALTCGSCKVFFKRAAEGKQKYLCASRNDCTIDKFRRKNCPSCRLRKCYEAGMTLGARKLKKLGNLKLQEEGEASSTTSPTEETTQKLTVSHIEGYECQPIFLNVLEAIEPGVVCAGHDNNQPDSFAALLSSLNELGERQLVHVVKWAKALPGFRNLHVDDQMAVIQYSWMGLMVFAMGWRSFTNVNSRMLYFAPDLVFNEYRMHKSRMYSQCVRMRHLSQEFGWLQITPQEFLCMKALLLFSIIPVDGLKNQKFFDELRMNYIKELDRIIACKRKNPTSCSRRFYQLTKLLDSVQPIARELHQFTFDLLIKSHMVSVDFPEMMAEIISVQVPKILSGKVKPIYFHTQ
Sequence of Estrogen receptor (Homo sapiens) (P03372 whole entry, looked up): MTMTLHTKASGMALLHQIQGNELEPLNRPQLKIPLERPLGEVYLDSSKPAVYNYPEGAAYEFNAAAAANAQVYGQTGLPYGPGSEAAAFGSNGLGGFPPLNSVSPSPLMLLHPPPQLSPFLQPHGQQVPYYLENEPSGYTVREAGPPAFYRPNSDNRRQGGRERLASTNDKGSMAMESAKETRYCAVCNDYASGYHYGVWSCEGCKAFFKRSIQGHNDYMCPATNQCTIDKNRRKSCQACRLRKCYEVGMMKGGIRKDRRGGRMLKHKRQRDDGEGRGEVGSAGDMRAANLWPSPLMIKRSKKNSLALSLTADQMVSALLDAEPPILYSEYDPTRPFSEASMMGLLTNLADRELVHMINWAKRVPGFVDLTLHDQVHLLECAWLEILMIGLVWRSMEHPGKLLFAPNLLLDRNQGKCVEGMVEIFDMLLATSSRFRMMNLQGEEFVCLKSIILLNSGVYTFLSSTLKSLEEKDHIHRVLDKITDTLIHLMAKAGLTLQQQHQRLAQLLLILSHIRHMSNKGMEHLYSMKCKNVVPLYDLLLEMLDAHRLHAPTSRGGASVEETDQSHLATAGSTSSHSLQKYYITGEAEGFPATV

Structure (SMILES)	Potency [1]	Potency [2]	Potency [3]	Potency [4]	Potency [5]	Potency [6]	Potency [7]	Potency [8]	Potency [9]	Potency [10]	Potency [11]	Potency [12]	Potency [13]	Potency [14]	outcome [15]	Potency [16]	Potency [17]	Potency [18]	outcome [19]	outcome [20]
CCC(C)C=O (stereo unspecified)	inactive	inactive	inactive	inactive	inactive	inactive	inactive and 3.89 µM (active)	inactive and 13.8 µM (active)	inactive	inactive	inactive	inactive	inactive	inactive	inactive	inactive	inactive	–	–	–
O=[N+]([O-])C(CO)(CO)CO	inactive	inactive	inactive	inactive	inactive	inactive	inactive	inactive	inactive	inactive	inactive	inactive	inactive	inactive	inactive	30.2 µM (active) and 48.6 µM (active)	214 nM (active) and inactive	inactive	–	–
NS(=O)(=O)c1cc2c(cc1Cl)NC=NS2(=O)=O	inactive	inactive	inactive	inactive	inactive	inactive	inactive	inactive	inactive	inactive	inactive	inactive	inactive	inactive	inactive	inactive	inactive	–	inactive	–
C=C1C2CCC(C2)C1(C)C (stereo unspecified)	inactive	inactive	inactive	inactive	inactive	inactive	inactive	inactive	inactive	inactive	inactive	inactive	inactive	inactive	inactive	inactive	inactive	inactive	–	–
O=C(c1cc(O)c(O)c(O)c1)c1ccc(O)c(O)c1O	inactive	inactive	inactive	inactive	inactive	inactive	inactive	inactive	inactive	inactive	inactive	inactive	inactive	inactive	inactive	54.3 µM (active) and 54.5 µM (active)	54.5 µM (active)	–	–	–
O=C1CCCCC1	inactive	inactive	inactive	inactive	inactive	inactive	inactive	inactive	inactive	inactive	inactive	inactive	inactive	inactive	inactive	–	inactive	–	–	inactive
CC1=C(CC(=O)O)c2cc(F)ccc2/C1=C\c1ccc(S(C)=O)cc1 (stereo unspecified)	inactive	inactive	inactive	inactive	inactive	inactive	inactive	inactive	inactive	inactive	inactive	inactive	–	inactive	inactive	–	inactive	inactive	inactive	–
COC(=O)c1ccc(C(=O)OC)cc1	inactive	inactive	inactive	19.8 µM (active) and inactive	inactive	inactive	inactive	inactive	inactive	inactive	inactive	inactive	6.19 µM (active) and inactive	–	inactive	6.95 µM (active) and inactive	2.2 µM (active) and inactive	–	–	–
CCCCCCCCCCCCOCC1CO1 (stereo unspecified)	inactive	inactive	inactive	inactive	inactive	inactive	inactive	inactive	inactive	inactive	inactive	inactive	inactive	inactive	inactive	inactive	inactive	inactive	–	–
Cc1cc(NS(=O)(=O)c2ccc(N)cc2)no1	inactive	inactive	inactive	inactive	inactive	inactive	inactive	inactive	inactive	inactive	inactive	inactive	–	inactive	inactive	–	inactive	inactive	inactive	–
C=C(C)C(=O)OCCCCCCCCCCCC	inactive	inactive	inactive	inactive	inactive	inactive	inactive	–	inactive	inactive	inactive	inactive	inactive	inactive	inactive	–	inactive	inactive	–	–
COCC(=O)O	inactive	inactive	inactive	inactive	inactive	inactive	inactive	–	inactive	inactive	inactive	inactive	inactive	inactive	inactive	inactive	inactive	–	–	–
NC(=O)NNc1ccccc1	inactive	inactive	inactive	inactive	inactive	inactive	inactive	–	inactive	inactive	inactive	inactive	–	inactive	inactive	–	inactive	inactive	inactive	–
NCCNCCNCCNCCN	inactive	inactive	inactive	inactive	inactive	inactive	–	inactive	inactive	inactive	inactive	inactive	–	inactive	inactive	–	inactive	inactive	inactive	inactive
Oc1ccc(OCc2ccccc2)cc1	inactive	inactive	inactive	inactive	inactive	inactive	–	853 nM (active) and inactive	inactive	inactive	inactive	inactive	inactive	6.71 µM (active) and inactive	inactive	inactive	inactive	inactive	inactive	–
CCCCOCCO	inactive	inactive	inactive	inactive	inactive	inactive	inactive	–	inactive	inactive	inactive	inactive	inactive	inactive	inactive	inactive	inactive	inactive	–	–
CC1(C)O[C@@H]2C[C@H]3[C@@H]4C[C@H](F)C5=CC(=O)CC[C@]5(C)[C@H]4[C@@H](O)C[C@]3(C)[C@]2(C(=O)CO)O1	17.4 µM (active) and 10.7 µM (active)	inactive	38.9 µM (active) and inactive	43.6 µM (active) and inactive	inactive	inactive	inactive	–	inactive	1.23 µM (active) and 2.68 µM (active)	49 µM (active) and inactive	inactive	inactive	inactive	inactive	–	inactive	inactive	inactive	–
O=C1O[C@H](CO)[C@@H](O)[C@H](O)[C@H]1O	inactive	inactive	inactive	inactive	inactive	inactive	inactive	–	inactive	inactive	inactive	inactive	inactive	inactive	inactive	inactive	inactive	inactive	inactive	–
NCCc1ccc(O)c(O)c1	inactive	inactive	inactive	inactive	inactive	inactive	inactive	–	inactive	inactive	inactive	inactive	2.44 µM (active)	inactive	inactive	–	30.7 µM (active) and inactive	–	inactive	–
Oc1ccc2ccccc2c1N=Nc1ccccc1	inactive	inactive	inactive	inactive	inactive	inactive	inactive	–	inactive	inactive	inactive	–	inactive	21.7 µM (active) and 15.4 µM (active)	inactive	–	inactive	–	–	–
O=c1c(-c2ccc(O)cc2)coc2cc(O)ccc12	inactive	inactive	inactive	inactive	inactive	inactive	–	inactive	inactive	inactive	inactive	inactive	inactive	5.39 µM (active) and 6.11 µM (active)	inactive	–	inactive	inactive	–	inactive
CCCCCCCCCC(=O)O	inactive	inactive	inactive	inactive	inactive	inactive	inactive	–	inactive	inactive	inactive	inactive	–	inactive	inactive	inactive	inactive	inactive	inactive	inactive
CC(=O)Nc1ccc(C(=O)O)cc1	inactive	inactive	inactive	inactive	inactive	inactive	inactive	–	inactive	inactive	inactive	inactive	inactive	inactive	inactive	inactive	inactive	inactive	inactive	–
Cc1cc(Cc2ccc(N)c(C)c2)ccc1N	inactive	inactive	inactive	inactive	inactive	inactive	inactive	–	inactive	inactive	inactive	inactive	–	inactive	inactive	–	inactive	inactive	–	–
